# Screens deposited in PubChem BioAssay by several laboratories.
# CYP2C19 act = human CYP2C19 activators, primary screen, biochemical, luminescence | activation factor at 5 µM | Cytochrome P450 2C19 (Homo sapiens), P33261 | 96,000 tested, under 10 active | recombinant CYP2C19, luciferin-H EGE luminescence; active compounds read high; 0 = fully inhibited enzyme, 1 = untreated enzyme;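 active means activation factor of at least 2 at 5 µM in the primary screen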;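 further: 0 = wells with 2.5 mM tranylcypromine and 1 = vehicle-only wells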
# Target sequence (P33261 whole entry, looked up): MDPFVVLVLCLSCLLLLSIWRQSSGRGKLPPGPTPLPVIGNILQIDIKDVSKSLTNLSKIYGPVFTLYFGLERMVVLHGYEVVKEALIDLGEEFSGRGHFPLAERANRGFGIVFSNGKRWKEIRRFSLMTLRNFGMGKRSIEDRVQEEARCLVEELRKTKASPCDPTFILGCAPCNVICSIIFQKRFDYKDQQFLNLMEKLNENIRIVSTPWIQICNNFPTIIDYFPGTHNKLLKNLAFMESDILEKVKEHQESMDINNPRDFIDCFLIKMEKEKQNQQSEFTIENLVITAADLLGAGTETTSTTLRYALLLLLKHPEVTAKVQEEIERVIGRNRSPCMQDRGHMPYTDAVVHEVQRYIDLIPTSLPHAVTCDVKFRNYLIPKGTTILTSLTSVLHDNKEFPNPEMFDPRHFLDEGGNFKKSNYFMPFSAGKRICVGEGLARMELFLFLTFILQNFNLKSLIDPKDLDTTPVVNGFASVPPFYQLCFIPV
# E-sel TNF inh = E-selectin induction blockers in HUVEC – imaging, immunofluorescence, high content, primary screen; AID 1246, 2008; HUVEC TNFa-induced E-selectin immunofluorescence; inhibition, % at 2 µM; actives 0.71% (n = 120,000);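 active means inhibition above the batch mean plus 3 SD, and confirmed as a hit on visual image review, cut at about 43% in these data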;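 further: 0% = TNF-stimulated DMSO wells and 100% = unstimulated control wells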
# CYP2C9 inh = blockers of cytochrome P450 2C9 activity – biochemical, luminescence, ADME assay, primary screen | actives 20% (n = 96,000) | AID 777, 2007 | CYP2C9 Supersomes, luciferin-H conversion | inhibition, % at 5 µM;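 active means blocking of liver enzyme CYP2C9 beyond about 50% at 5 µM, limit read from the data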
# CYP2C9 activ = human CYP2C9 activators, primary screen, biochemical, luminescence | Cytochrome P450 2C9 (Homo sapiens), P11712 | recombinant CYP2C9, luciferin-H conversion; active compounds read high; factor 1 = untreated enzyme, 0 = blocked | activation factor at 5 µM | actives 1.4% (n = 96,000) | AID 1024, 2008;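 active means activation factor of 2 or more for CYP2C9 at a 5 µM dose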;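 further: 0 = sulfaphenazole-blocked wells and 1 = vehicle-only wells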
# F-actin modifier = modifiers of F-actin cytoskeleton organization, primary screen, imaging, HUVEC, phalloidin staining, high-content imaging; HUVEC TNFa F-actin phalloidin imaging; inhibition, % at 2 µM; actives 0.18% (n = 91,000); AID 836, 2007;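 active means inhibition above the batch mean plus 3 SD and confirmed as a hit by visual image inspection, cut at about 30% in these data, passing the limit was not always enough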
# CYP2C19 inhib = blockers of cytochrome P450 2C19 activity – biochemical, luminescence, ADME assay, primary screen | AID 778, 2007 | P33261 | actives 21% (n = 96,000) | CYP2C19 Supersomes, luciferin-H EGE luminescence, 30 min | inhibition, % at 5 µM;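 active means CYP2C19 inhibition above a set limit at 5 µM in the primary screen, cut at about 50% in these data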;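 further: plate controls were negative control wells for no effect and 2.5 mM tranylcypromine positive control for full effect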
# * = called active by the depositor; . = no result given. An excerpt weighted towards active compounds, which were near 22% of everything screened.
SMILES,CYP2C19 act,E-sel TNF inh,CYP2C9 inh,CYP2C9 activ,F-actin modifier,CYP2C19 inhib
O=C(CN1CCC(O)(c2ccc3c(c2)OCO3)CC1)NC1CCCCC1,.,-67.0,.,.,.,.
CC(=O)Nc1ccccc1NS(=O)(=O)c1ccc(Cl)cc1,0.1,-10.9,44.7,0.6,12.3,90.6*
Cc1cc(C)c(S(=O)(=O)c2ccccc2)c(OC(=O)c2c(Cl)cc(Cl)cc2Cl)n1,0.5,-40.7,44.5,0.6,-30.4,53.0*
C/C(=N/NC(=O)c1cc(-c2cccc([N+](=O)[O-])c2)n[nH]1)c1ccc(Cl)cc1,.,17.7,.,.,.,.
COc1ccc(S(=O)(=O)Nc2cc(C)c(O)c(S(=O)(=O)c3ccccc3)c2)cc1,0.5,-23.0,79.3*,0.2,.,53.0*
O=C(CSc1nnc(COc2ccc(Cl)cc2)o1)OC1CCCCC1,1,-9.1,4.6,1,14.5,2.7
CCOC(=O)C1CCN(C(=O)CSC2=NCCS2)CC1,0.4,15.3,9.1,0.9,.,59.4*
O=c1[nH]c(N/N=C/c2ccccc2)nc2ccccc12,1.1,-41.3,11.7,0.9,18.9,-6.1
CCOC(=O)n1c(=O)n(Cc2ccc(Cl)c(Cl)c2)c2ccccc21,0.5,-15.4,53.3*,0.5,-12.9,51.3*
CS(=O)(=O)N(CC(=O)N1CCN(c2ccccc2)CC1)c1ccc(Cl)c(C(F)(F)F)c1,0,14.3,-82.6,1.8,9.6,95.5*
O=c1cc(CSc2nnc(-c3ccccc3)o2)c2ccccc2[nH]1,.,.,.,.,-4.9,.
CCC(=O)c1ccc(OCC(O)CN(CCc2ccccc2)Cc2ccccc2)cc1 (stereo not drawn),0.5,-42.4,70.4*,0.3,5.6,52.9*
COc1ccc(-c2cc(C(F)(F)F)nc(SCCC(=O)NCc3ccccc3)n2)cc1,0.7,2.6,-8.3,1.1,-5.3,31.2
O=C(NNC1=C(C(=O)C(F)(F)F)CCC1)c1ccc(Br)cc1,0.9,-10.8,69.2*,0.3,13.8,6.7
Cc1ccccc1-n1c(SC/C(O)=C(\C#N)c2nc3ccccc3[nH]2)nnc1-c1ccncc1,0.1,.,95.1*,0,.,86.3*
Cc1ccc2nsnc2c1S(=O)(=O)N(CCO)Cc1cc2cc3c(cc2[nH]c1=O)OCCO3,1,25.6,15.5,0.8,.,-1.6
CCOc1ccccc1-c1nc(-c2ccncc2)no1,0.2,3.4,-37.4,1.4,5.9,78.0*
CN1CCN(/C(=N\S(=O)(=O)c2ccc(F)cc2)c2ccccc2)CC1,1.1,-19.9,-19.2,1.2,-7.1,-9.1
CCOC(=O)C1=C(N)OC2=C(C(=O)CC(C)C2)C1c1cccnc1 (stereo not drawn),.,-0.7,.,.,.,.
O=C(Nc1cccnc1)C1(c2ccc(Cl)cc2)CCCC1,0.2,5.5,32.9,0.7,-3.4,80.6*
CCNC(=S)N/N=C/c1cn(Cc2ccc(F)cc2)c2ccccc12,.,16.6,.,.,.,.
COc1cccc(NC(=O)N2CCN(c3cccc(C)c3C)CC2)c1,0.8,-54.7,-102.1,2*,0.0,17.9
CCC(C)c1ccc(NC(=O)C2CC2)cc1 (stereo not drawn),1,-12.4,2.4,1,-5.6,4.3
O=C(NC(=S)N1CCN(c2ccc(Cl)cc2[N+](=O)[O-])CC1)c1cccs1,.,-6.8,.,.,.,.
Cc1occc1-c1nnc(SCC(=O)c2ccc(Cl)cc2)n1C,0.1,26.1,47.6,0.5,13.7,85.1*
SMILES,CYP2C19 act,E-sel TNF inh,CYP2C9 inh,CYP2C9 activ,F-actin modifier,CYP2C19 inhib
CCCCNC(=O)c1ccc2c(c1)N(CC)C(=O)c1ccccc1S2(=O)=O,0.5,-30.1,89.7*,0.1,.,45.5
Clc1ccc(-n2cccc2/C=N/n2cnnc2)cc1,0.4,6.5,55.7*,0.4,-5.4,57.0*
O=C(O)CC(NC(=O)Nc1ccccc1)c1ccc(OC2CCCC2)cc1 (stereo not drawn),.,8.8,.,.,.,.
COc1cc(C)nc(Oc2ccc(=O)n(C)n2)n1,1.1,-25.6,10.3,0.9,8.3,-5.4
COCC(C)n1c(C)cc(C(=O)COc2ccc(S(=O)(=O)N3CCOCC3)cc2Cl)c1C (stereo not drawn),0.5,-13.4,57.5*,0.4,.,50.8*
Cc1ccc2cc3c(NC(=O)c4ccco4)nn(C)c3nc2c1,1,22.3,20.2,0.8,-36.1,1.8
O=C(Nc1ccc(Br)cc1)c1ccc(F)c(S(=O)(=O)N2CCN(c3ccccn3)CC2)c1,.,1.7,.,.,.,.
